Most compounds without a hit are left out; they make up all but 1.1% or so of the library.
CIT2-GFP yeast – modulators of CIT2-GFP expression in yeast, primary screen, S. cerevisiae, GFP fusion, multiplex flow cytometry, MLPCN library. 320,000 compounds, 0.065% hits. S. cerevisiae CIT2-GFP strain, 3 h; 100 means same as DMSO wells. GFP response vs DMSO, % at 10 µM. AID 2029, 2009;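 active means GFP response relative to DMSO above a set limit, near the screen mean plus 3 SD, cut at about 150% in these data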;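 further: ratio of well median GFP fluorescence to mean of DMSO wells on the plate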
MEP2-GFP yeast – modulators of MEP2-GFP levels in yeast, primary screen, S. cerevisiae, multiplex flow cytometry, MLPCN library | S. cerevisiae MEP2-GFP strain, 3 h; 100% = DMSO control level | GFP response vs DMSO, % at 10 µM | 330,000 compounds, 0.51% hits | AID 2016, 2009;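 active means GFP response versus DMSO above a set limit, roughly screen mean plus 3 SD, cut at about 180% in these data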;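 further: median GFP fluorescence of the barcode-gated MEP2-GFP cells per well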
AGP1 TOR yeast – modulators of AGP1-GFP expression in yeast TOR pathway, primary screen, cell-based, multiplex flow cytometry, S. cerevisiae, MLPCN library; 3 h; GFP as percent of DMSO wells; GFP response vs DMSO, % at 10 µM; 320,000 compounds, 0.02% hits; AID 2066, 2009;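 active means GFP response relative to DMSO above a set limit, near screen average plus 3 SD, cut at about 150% in these data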;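 further: median GFP channel fluorescence of the gated AGP1 strain per well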
LAP4 TOR yeast – modulators of LAP4-GFP expression in yeast, primary screen, S. cerevisiae, multiplex flow cytometry, MLPCN library | 3 h; median GFP as percent of DMSO wells | GFP response vs DMSO, % at 10 µM | 320,000 compounds, 0.34% hits;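 active means GFP response vs DMSO above a set limit, about the screen mean plus 3 SD, cut at about 150% in these data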
VLA-4 inh – inhibition in human VLA-4 binding assay, primary screen, VLA-4 allosteric modulator project, MLPCN library, flow cytometry, VLA-4 expressing cells | AID 2557, 2010 | 330,000 compounds, 0.2% hits | inhibition, % (about 7 µM as worked out from the volumes in the protocol) | ligand binding flow cytometry | Integrin alpha-4 (Homo sapiens), P13612; in the data active means inhibition above about 50%
Target sequence (P13612 whole entry, looked up): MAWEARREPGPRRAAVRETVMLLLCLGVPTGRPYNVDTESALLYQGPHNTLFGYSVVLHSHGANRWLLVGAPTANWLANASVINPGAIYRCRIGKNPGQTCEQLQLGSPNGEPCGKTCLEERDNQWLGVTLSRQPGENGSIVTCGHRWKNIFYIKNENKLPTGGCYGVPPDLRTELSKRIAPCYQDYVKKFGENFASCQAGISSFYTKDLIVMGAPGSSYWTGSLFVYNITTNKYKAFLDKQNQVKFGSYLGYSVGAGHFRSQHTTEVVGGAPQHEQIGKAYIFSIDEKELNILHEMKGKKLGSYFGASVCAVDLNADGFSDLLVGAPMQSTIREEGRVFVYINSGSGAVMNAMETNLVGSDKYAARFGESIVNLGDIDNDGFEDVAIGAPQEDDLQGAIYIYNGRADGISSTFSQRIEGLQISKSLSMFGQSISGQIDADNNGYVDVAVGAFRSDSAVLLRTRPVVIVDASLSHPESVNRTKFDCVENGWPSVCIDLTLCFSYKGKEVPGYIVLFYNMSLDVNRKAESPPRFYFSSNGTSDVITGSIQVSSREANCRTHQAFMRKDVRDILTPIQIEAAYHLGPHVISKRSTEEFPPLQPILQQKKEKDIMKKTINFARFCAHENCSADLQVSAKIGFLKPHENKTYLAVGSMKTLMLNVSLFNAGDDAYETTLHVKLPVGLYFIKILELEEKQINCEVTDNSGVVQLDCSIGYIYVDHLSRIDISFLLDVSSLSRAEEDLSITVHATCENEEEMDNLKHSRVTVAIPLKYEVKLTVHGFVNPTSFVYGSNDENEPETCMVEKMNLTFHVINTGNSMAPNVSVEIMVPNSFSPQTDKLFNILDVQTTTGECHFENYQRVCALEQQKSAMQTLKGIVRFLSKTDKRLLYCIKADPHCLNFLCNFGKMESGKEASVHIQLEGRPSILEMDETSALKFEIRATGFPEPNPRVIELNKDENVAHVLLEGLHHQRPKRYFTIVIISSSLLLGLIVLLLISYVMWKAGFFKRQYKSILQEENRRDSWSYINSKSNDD
RPL19A-GFP yeast – RPL19A-GFP expression modulators in yeast, primary screen, cell-based, S. cerevisiae, multiplex flow cytometry, MLPCN; 330,000 compounds, 0.3% hits; S. cerevisiae RPL19A-GFP strain, 3 h; active compounds read low; percent response vs DMSO, % at 10 µM;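 active means percent response vs DMSO below 50%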;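 further: median channel GFP fluorescence of the barcoded RPL19A-GFP strain; ratio of sample median GFP to plate DMSO average so 100% = DMSO; lower means less RPL19A-GFP as with rapamycin TOR inhibition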
LAP4-GFP pick2 – LAP4-GFP expression modulators in yeast, confirmation, cell-based, second cherry pick, flow cytometry; shares compounds with LAP4 TOR yeast; S. cerevisiae LAP4-GFP strain, 3 h; GFP response vs DMSO, % at 10 µM; 590 compounds, 20% hits; AID 2621, 2010;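 active means GFP signal as percent of the solvent control above about 150%, meaning raised reporter expression, limit read from the data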;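 further: ratio of well median GFP fluorescence to plate DMSO mean so 100% = DMSO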
MEP2 cherry2 – modulators of MEP2-GFP levels in yeast, confirmation, S. cerevisiae, flow cytometry GFP, second cherry picks. shares compounds with LAP4 TOR yeast. S. cerevisiae MEP2-GFP strain, 3 h. GFP response vs DMSO, % at 10 µM. 590 compounds, 10% hits. AID 2622, 2010;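 active means GFP signal above 150% of the solvent control wells, that is a rise of more than half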;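 further: median channel GFP fluorescence of all gated yeast cells per well; ratio of median GFP to plate DMSO average so 100% = DMSO level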
RPL19A-GFP pick2 – RPL19A-GFP modulators in TOR pathway yeast, confirmation, cell-based, S. cerevisiae, flow cytometry, second cherry pick | shares compounds with LAP4 TOR yeast | S. cerevisiae RPL19A-GFP strain, 3 h; active compounds read low; 100% means same as DMSO wells | GFP response vs DMSO, % at 10 µM | 590 compounds, 3% hits | AID 2623, 2010;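 active means under 65% GFP response relative to DMSO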;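 further: median GFP channel fluorescence per well over the all cells gate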
CIT2-GFP pick2 – modulators of CIT2-GFP expression in yeast, confirmation, flow cytometry, second cherry pick, single plex; AID 2624, 2010; S. cerevisiae CIT2-GFP strain, 3 h; DMSO control wells read 100%; shares compounds with LAP4 TOR yeast; 590 compounds, 8% hits; GFP response vs DMSO, % at 10 µM;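 active means GFP response vs DMSO above about 150%, limit read from the data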;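 further: median green fluorescence per well over all gated yeast cells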
AGP1 GFP CP2 – AGP1-GFP expression modulators, hit retest, confirmation, cell-based, flow cytometry, S. cerevisiae, cherry pick set 2; AID 2643, 2010; percent response vs DMSO, % at 10 µM; 590 tested, under 10 active; shares compounds with LAP4 TOR yeast; S. cerevisiae AGP1-GFP strain, 3 h;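 active means over 150 percent of DMSO response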;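 further: median GFP channel fluorescence over all cells without mother daughter split; sample median GFP divided by mean DMSO control so 100% equals DMSO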
s288c autofluor – compound autofluorescence in yeast s288c, dose response, artefact control for yeast TOR pathway GFP screen, s288c strain; 610 tested, under 10 active; shares compounds with LAP4 TOR yeast; fluorescence change (kMESF span) at 33 µM; S. cerevisiae s288c, 520 nm autofluorescence, flow cytometry, 3 h; active compounds read high; zero means same as solvent-only cells; AID 2757, 2010;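 active means fluorescence span over the dose series, or activity score, above about 33, limit read from the data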
* hit, by the source's call; i = inactive; x = no result given.

SMILES | CIT2-GFP yeast | MEP2-GFP yeast | AGP1 TOR yeast | LAP4 TOR yeast | VLA-4 inh | RPL19A-GFP yeast | LAP4-GFP pick2 | MEP2 cherry2 | RPL19A-GFP pick2 | CIT2-GFP pick2 | AGP1 GFP CP2 | s288c autofluor
Clc1cccc(Cl)c1CNc1ccc(N2CCCC2)cc1 | 101.9 | 102.0 | 102.4 | 101.0 | -1.8 | 104.0 | x | x | x | x | x | x
CN1/C(=C\C(=O)c2ccco2)C(C)(C)c2ccccc21 | 96.4 | 101.6 | 91.8 | 180.4* | i | 81.4 | 103.8 | 104.8 | 101.9 | 107.4 | 97.0 | x
CCN1CCN(Cc2c(O)ccc3c2O/C(=C\C=C\c2ccccc2)C3=O)CC1 | 60.7 | 107.7 | 67.6 | 152.9* | -24.7 | 83.7 | 103.8 | 103.2 | 100.4 | 113.1 | 100.3 | x
COc1cc(C(=O)COC(=O)c2ccco2)cc(OC)c1OC | 77.4 | 104.9 | 110.5 | 185.8* | 6.9 | 76.0 | 102.2 | 104.8 | 99.3 | 104.3 | 102.2 | x
COCCCNC(=O)C(=O)NCC1CCCN1S(=O)(=O)c1cccs1 (configuration not stated) | 67.2 | 106.3 | 100.0 | 205.2* | 6.6 | 77.5 | 101.0 | 103.2 | 101.5 | 100.7 | 99.1 | x
COC(=O)CCCC1=CC2=CC(=O)C(C)(OC(=O)CCc3ccccc3)C(=O)C2=CO1 (configuration not stated) | 51.1 | 88.0 | 50.8 | 155.7* | -3.2 | 88.3 | 111.5 | 93.2 | 102.8 | 101.8 | 88.7 | -0.2
Cc1[nH]c(C)c(S(=O)(=O)N2CCN(c3ccccc3F)CC2)c1C(=O)N1CCCC1 | 109.4 | 105.5 | 98.3 | 90.6 | 21.4 | 96.6 | x | x | x | x | x | x
O=C1CCCC2=C1C(c1ccccc1)CC(=O)N2c1ccc(F)cc1F (configuration not stated) | 113.1 | 104.9 | 98.7 | 104.0 | 1.2 | 102.4 | x | x | x | x | x | x
Cc1ccn2c(=O)nc(SCC(=O)N3CCCCC3)nc2c1 | 91.5 | 104.0 | 97.5 | 111.6 | -16.7 | 95.5 | x | x | x | x | x | x
Cc1ccc(S(=O)(=O)N2CCOCC2)cc1C(=O)Nc1ccccc1N1CCOCC1 | 108.2 | 112.6 | 98.3 | 104.1 | 32.4 | 95.0 | x | x | x | x | x | x
O=C1C(=O)N(CCN2CCOCC2)C(c2cccc(Cl)c2)/C1=C(\O)c1ccc2c(c1)OCCO2 (configuration not stated) | 107.0 | 136.2 | 27.0 | 93.0 | 1.7 | 50.1 | 100.0 | 98.2 | 96.7 | 112.0 | 97.9 | x
O=C1c2ccccc2C(=O)N1OS(=O)(=O)c1ccccc1 | 95.7 | 89.5 | 79.9 | 223.3* | -15.2 | 86.9 | 144.2 | 159.7* | 72.1 | 112.0 | 82.4 | 2.12
O=C(c1ccc(Cl)c(S(=O)(=O)N2CCCCC2)c1)N1CCCC(C(F)(F)F)C1 (configuration not stated) | 93.4 | 94.3 | 101.6 | 101.0 | 12.1 | 100.2 | x | x | x | x | x | x
Cc1cc(=O)oc2c3c(cc(OCC(=O)N[C@@H](C)C(=O)O)c12)OC(C)(C)CC3 | 112.4 | 106.1 | 107.2 | 82.2 | -6.7 | 119.2 | x | x | x | x | x | x
Cc1ccc(Oc2nc3ccccn3c(=O)c2/C=C(\C#N)C(=O)NC2CCS(=O)(=O)C2)c(C)c1 (configuration not stated) | 101.7 | 103.7 | 96.4 | 87.6 | 4.5 | 99.7 | x | x | x | x | x | x
COc1ccc2nccc(/C=C/c3ccnc4ccc(OC)cc34)c2c1 | 68.3 | 90.8 | 65.3 | 137.2 | 15.6 | 62.0 | 110.6 | 111.5 | 93.5 | 92.7 | 92.5 | x
COc1cccc(/C=N/NC(=O)CC2C(=O)NN=C2C)c1OC (configuration not stated) | 107.7 | 108.3 | 103.2 | 96.1 | 2.4 | 96.3 | x | x | x | x | x | x
COC(=O)Cc1csc(NC(=O)CSc2nncn2C)n1 | 82.3 | 106.4 | 109.4 | 168.7* | -7.3 | 87.6 | 131.3 | 99.6 | 100.0 | 109.9 | 99.5 | x
CC(C)Oc1ccc(C(=O)NCc2cccs2)cc1 | 85.7 | 92.7 | 104.4 | 168.6* | 16.3 | 79.0 | 101.9 | 98.2 | 100.4 | 92.7 | 97.9 | x
Cc1ccc(C(CC(=O)O)NC(=O)c2ccc(S(=O)(=O)N3CC(C)OC(C)C3)cc2)cc1 (configuration not stated) | 109.5 | 195.9* | 97.1 | 113.8 | 25.2 | 100.4 | 98.2 | 99.6 | 99.1 | 96.0 | 98.6 | 0
CC1Cc2cc(/C(O)=C3/C(=O)C(=O)N(CCCn4ccnc4)C3c3cccc([N+](=O)[O-])c3)ccc2O1 (configuration not stated) | 107.4 | 118.5 | 103.3 | 99.3 | 9.1 | 105.4 | x | x | x | x | x | x
COc1cc(NC(=O)Nc2ccccc2OC)c(OC)cc1NC(=O)CN1CCCCC1 | 101.9 | 103.2 | 103.0 | 98.5 | 12.5 | 99.4 | x | x | x | x | x | x
CCN(C(=O)Cn1c(=O)oc2cc(S(=O)(=O)N3CCCC3)ccc21)c1ccc(OC)cc1 | 103.2 | 503.8* | 98.6 | 113.6 | 12.9 | 95.4 | 100.0 | 99.8 | 100.0 | 97.2 | 100.3 | x
O=C(c1ccc([N+](=O)[O-])s1)N1CCCc2ccccc21 | 104.5 | 104.8 | 98.1 | 101.2 | 0.5 | 101.8 | x | x | x | x | x | x

Bioassay records (PubChem BioAssay)
